Results reported in PubChem BioAssay (EPA / NIEHS).
Records with an inconclusive call do not appear. Calls of active or inactive are those of the source. How the source made its calls: active means hit-call score of the fitted dose curve at least 0.9, where 1 is the maximum; inconclusive means response in the unintended direction; inactive means score below 0.9.

target: Steroid hormone receptor ERR1 (Homo sapiens) (UniProt P11474); assay: ATG_ERRa_TRANS: Attagene TRANS-FACTORIAL HepG2 Assay for human Estrogen-Related Receptor alpha (ERRa) (AID 2282971); conditions: HepG2 Attagene TRANS reporter, ERRa transactivation
Sequence (P11474 whole entry, looked up): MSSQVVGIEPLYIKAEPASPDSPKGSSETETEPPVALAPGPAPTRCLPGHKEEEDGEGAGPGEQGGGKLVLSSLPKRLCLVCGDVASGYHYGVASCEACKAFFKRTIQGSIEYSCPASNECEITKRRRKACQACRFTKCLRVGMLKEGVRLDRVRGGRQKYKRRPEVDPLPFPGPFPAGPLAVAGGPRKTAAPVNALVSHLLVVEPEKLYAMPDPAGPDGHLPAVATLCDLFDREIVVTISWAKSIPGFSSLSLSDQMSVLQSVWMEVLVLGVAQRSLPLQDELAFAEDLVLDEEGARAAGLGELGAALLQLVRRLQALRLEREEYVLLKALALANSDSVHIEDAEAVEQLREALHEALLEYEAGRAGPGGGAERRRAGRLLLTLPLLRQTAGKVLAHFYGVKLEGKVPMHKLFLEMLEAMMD
Protocol: ATG_TRANS is a cell-based, multiplexed-readout assay that uses HepG2, a human liver cell line, with measurements taken at 24 hours after chemical dosing in a 24-well plate.ATG_ERRa_TRANS is one of 30 assay component(s) measured or calculated from the ATG_TRANS assay. It is designed to make measurements of mRNA induction, a form of inducible reporter, as detected with fluorescence intensity signals by Reverse transcription polymerase chain reaction (RT-PCR) and Capillary electrophoresis technology.Data from the assay component ATG_ERRa_TRANS was analyzed into 1 assay endpoint. This assay endpoint, ATG_ERRa_TRANS, was analyzed in the positive analysis fitting direction relative to DMSO as the negative control and baseline of activity. Using a type of inducible reporter, measures of mRNA for gain-of-signal activity can be used to understand the reporter gene at the transcription factor-level as they relate to the gene ESRRA. Furthermore, this assay endpoint can be referred to as a primary readout, because this assay has produced multiple assay endpoints where this one serves a reporter gene function. To generalize the intended target to other relatable targets, this assay endpoint is annotated to the nuclear receptor intended target family, where the subfamily is steroidal.
Human liver HepG2 cells are transiently transfected with multiple reporter transcription units (MRTUs) in 6-well plates using FuGene 6 reagent (Roche; 3 ml FuGene/1 mg DNA). The MRTU constructs are regulated by a cis-regulating element (promoter). […] A major difference between the CIS and TRANS system is that in CIS activities of endogenous TFs are measured, whereas the TRANS assay evaluates changes in activities of exogenous, chimeric NR-Gal4 proteins. […] At the end of 24 hour incubation, total RNA was isolated using TriZol reagent (Invitrogen). The isolated RNA is then reverse-transcribed using oligo(dT) primer and Mo-MLV reverse transcriptase (Invitrogen) with DNAse I (Ambion) treatment for 30 min. The one-tenth of the produced cDNA was amplified by PCR using Taq DNA polymerase (Invitrogen) and two reporter sequence-specific primers. The PCR products were fluorescently labeled by primer extension with 6-arboxyfluorescein (6-FAM) 5'-labeled reporter sequence-specific primer (2 min at 95 C, 20 s at 68 C and 10 min at 72 C) and these products were digested with 5U of HpaI (New England Biolabs) for 2h at 37 C. The fragments were purified using Qiaquick PCR columns (Qiagen), analyzed on an ABI 3130xL genetic analyzer (Applied Biosystems) with peak positions identified by using a set of X-rhodamine (ROX)-labeled MapMarker1000 molecular weight standards (BioVentures). The raw capillary electrophoresis data was processed using Attagraph software (Attagene).

Row | Compound | outcome
1 | CCCCC(CC)CN1C(=O)C2C3C=CC(C3)C2C1=O (centres undefined) | inactive
2 | O=C(c1ccccc1)C1CCCCC1 | inactive
3 | C#CCOC(=O)[C@@H](C)Oc1ccc(Oc2ncc(Cl)cc2F)cc1 | inactive
4 | COc1nc(C)nc(NC(=O)NS(=O)(=O)c2ccccc2OCCCl)n1 | inactive
5 | c1ccc(Nc2ccccc2)cc1 | inactive
6 | Cc1nn(C)c(Oc2ccccc2)c1C=NOCc1ccc(C(=O)OC(C)(C)C)cc1 | inactive
7 | CCCCCCC(C)OC(=O)COc1nc(F)c(Cl)c(N)c1Cl (centres undefined) | inactive
8 | CCC(O)=C1C(=O)CC(C(=O)O)CC1=O (centres undefined) | inactive
9 | CCNc1nc(N)nc(Cl)n1 | inactive
10 | CC(C)(c1ccc(O)cc1)c1ccc(O)cc1 | inactive
11 | CCN(Cc1c(F)cccc1Cl)c1c([N+](=O)[O-])cc(C(F)(F)F)cc1[N+](=O)[O-] | inactive
12 | CN(C)C(=O)Nc1ccc(Cl)c(Cl)c1 | inactive
13 | CCCN(CCC)c1c([N+](=O)[O-])cc(C(F)(F)F)c(N)c1[N+](=O)[O-] | inactive
14 | CC(=O)[C@H]1CC[C@H]2[C@@H]3CCC4=CC(=O)CC[C@]4(C)[C@H]3CC[C@]12C | inactive
15 | CCN(CC)C(=O)c1cccc(C)c1 | inactive
16 | OB(O)O | inactive
17 | COC(=O)c1cccc(C)c1S(=O)(=O)NC(=O)Nc1nc(OCC(F)(F)F)nc(N(C)C)n1 | inactive
18 | CCOC(=O)NCCOc1ccc(Oc2ccccc2)cc1 | inactive
19 | C[C@]12CC[C@@H]3c4ccc(O)cc4C[C@@H](CCCCCCCCCS(=O)CCCC(F)(F)C(F)(F)F)[C@H]3[C@@H]1CC[C@@H]2O (some centres undefined) | inactive
